Measured values taken from PubChem BioAssay (NCATS).
Records with an inconclusive call do not appear. A call without a number means that no potency is given here. Calls of active or inactive are those of the source. Calls follow the shape of the dose curve; as a rule, active = well fitted curve in the direction sought with a large enough effect; inconclusive = small, poorly fitted or top-dose-only effect, or another doubt; inactive = no such curve, though single readings can be large; an effect the other way counts as inactive or inconclusive.

What was measured:
[1] = system: Zika virus NS2B-NS3 protease (unlinked complex); assay: Confirmatory screen GU AMC qHTS for Zika virus inhibitors (AID 1347153); also: nearly all actives have a fitted effect of over 70% in size
Procedure, shortened: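 Unlinked enzyme 25 nM, Tris pH 8.0/0.01% Tween 20; cpd 15 min RT, dark; + AMC substrate 10 µM (Km 18.3 µM); 340/450 nm read at t0 and 15 min; % inhibition → 4-param fit.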

[2] = Confirmatory screen NINDS Rhodamine qHTS for Zika virus inhibitors (AID 1347161); also: nearly all actives have a fitted effect of over 60% in size; also: potency is read from the fitted curve at half-maximal effect
Procedure, shortened: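 Purified NS2B-NS3 protease with the NS2B hydrophilic domain joined by a flexible linker (25 nM) in 10 mM Tris-HCl pH 8.0, 0.01% Tween 20, preincubated 15 min at RT with compound; Rhodamine110 peptide substrate 1.5 µM; fluorescence change over 15 min; 4-parameter Hill fit.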

[3] = system: Zika virus NS2B-NS3 protease; assay: Primary screen GU AMC qHTS for Zika virus inhibitors (AID 1347154); also: nearly all actives have a fitted effect of over 70% in size; also: potency is read from the fitted curve at half-maximal effect
Procedure, shortened: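 Unlinked Zika NS2B hydrophilic domain/NS3 protease domain noncovalent complex (25 nM final) in 10 mM Tris-HCl pH 8.0, 0.01% Tween 20, with AMC peptide substrate. Fluorescence (ex 340, em 450 nm) change over 15 min, room temperature; percent inhibition fitted to 4-parameter Hill equation.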

[4] = system: Zika virus NS2B-NS3 protease (unlinked complex); assay: Primary screen GU Rhodamine qHTS for Zika virus inhibitors: Unlinked NS2B-NS3 protease assay (AID 1347159); also: nearly all actives have a fitted effect of over 60% in size
Procedure, shortened: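 Compounds, tested up to 114 microM, were incubated for 15 minutes with 25 nM unlinked NS2B-NS3 protease at pH 8.0. Cleavage of 1.5 microM Rhodamine110 substrate was then followed by fluorescence for 15 minutes.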

[5] = system: Zika virus NS2B-NS3 protease (linked construct); assay: Primary screen NINDS Rhodamine qHTS for Zika virus inhibitors (AID 1347160); also: nearly all actives have a fitted effect of over 55% in size
Procedure, shortened: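 Percent inhibition, normalized to uninhibited and enzyme-free controls, is fitted to a 4-parameter Hill equation. Fluorescence change comes from a 15-min cleavage of 1.5 microM bis-peptide Rhodamine110 substrate by 25 nM linked NS2B-NS3 at room temperature.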

[6] = Confirmatory screen GU Rhodamine qHTS for Zika virus inhibitors qHTS (AID 1347157); also: nearly all actives have a fitted effect of over 70% in size; also: potency is read from the fitted curve at half-maximal effect
Procedure, shortened: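 Enzyme 25 nM in Tris-HCl pH 8.0 + 0.01% Tween 20; compounds up to 114 microM, 15 min RT dark; + Rhod110 substrate 1.5 microM; read t0 and 15 min; delta fluorescence → % inhibition → 4-parameter Hill fit.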

[7] = ZIKV-mCherry secondary qHTS for Zika virus inhibitors (AID 1347158); also: top concentration of the series differs between compounds
Procedure, shortened: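 After overnight seeding at 37 °C, Vero cells receive compound and then ZIKV-mCherry (MOI 1). Following 48-72 h infection, cells are fixed, counterstained with Hoechst, and imaged; percent infected cells is derived from an mCherry intensity cut-off of 450 RFU.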

[8] = system: Zika virus NS2B-NS3 protease (linked); assay: 384 well plate NINDS AMC confirmatory qHTS for Zika virus inhibitors (AID 1347163); conditions: Recombinant NS2B-NS3 protease, Ac-VKTGKR-AMC fluorescence; also: potency is read from the fitted curve at half-maximal effect; nearly all actives have a fitted effect of over 50% in size
From the text: Description: Assay Submitters (PI): Avindra Nath, Ph.D., National Institute of Neurological Disorders and Stroke (NINDS), Bethesda, MD Radhakrishnan Padmanabhan, Ph.D., Georgetown University (GU), Washington D.C. Zika Virus causes congenital defects, including microcephaly and is associated with Guillain-Barre syndrome, eningoencephalitis and myelitis in infected adult. […] Using a target-based approach, we hope to establish a screening paradigm to uncover novel, cell-active NS2B-NS3 protease (Zika Virus) specific inhibitors from NCATS' collection of small molecules using qHTS. […] Four assay panel was created to identify potential Zika Virus inhibitors. Namely, (1) GU unlinked NS2B-NS3 AMC tagged protease qHTS, (2) GU unlinked NS2B-NS3 Rhodamine tagged protease qHTS, (3) NINDS linked NS2B-NS3 AMC tagged protease qHTS, (4) NINDS linked NS2B-NS3 Rhodamine tagged protease qHTS. Active compounds are validated using a secondary assay in 384 well plate format. Early Translation Branch (ETB) National Center for Advancing Translational Sciences (NCATS), Rockville, MD National Institute of Health (NIH), Bethesda, Maryland
384-well NINDS AMC Assay The protease was diluted to 7.5 nM, 40.9 nM, or 82 nM in assay buffer and dispensed into a 96-well PCR plate (Applied Biosystems); 20 or 22 microL was transferred to a black 384-well assay plate (final protease concentration of 5 nM, 30 nM, or 60 nM, respectively). Compounds (3 microL, 1 microM - 10 mM, DMSO) were diluted and transferred to the assay plate (final concentrations ranged from 100 nM to 1 mM). Compounds were incubated with protease for ~15 minutes. The substrate, Ac-VKTGKR-AMC (Genscript), was dissolved in DMSO to a concentration of 6 mM and further diluted into assay buffer to a working concentration of 180 microM, then dispensed into a 384-well preparation plate (Eppendorf). A multichannel repeat pipettor was used to add 3 or 5 microL of substrate to the assay plate to give a final concentration of 30 microM. The plate was incubated in the dark at room temperature. After 25 minutes, the fluorescence intensity (excitation: 355 nm, emission: 460 nm) was measured and normalized to no-enzyme and no-inhibitor controls. Aprotinin39 (VWR) was used as an intraplate control.

[9] = system: Zika virus NS2B-NS3 protease (linked construct); assay: 384 well plate NINDS Rhodamine confirmatory qHTS for Zika virus inhibitors (AID 1347164); conditions: rhodamine-110 peptide substrate fluorescence; also: potency is read from the fitted curve at half-maximal effect; nearly all actives have a fitted effect of over 65% in size
Procedure, shortened: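 Cleavage of Ac-LKRR-Rhodamine 110 (10 microM final) by linked protease (final 5, 30 or 60 nM) was followed as fluorescence at 485/538 nm after 25 min, room temperature, dark. Compounds preincubated ~15 min.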

In the case of CC(C)Oc1cccnc1N(C)C1CCN(Cc2ccccc2)CC1, the outcome [1] is reported as “inactive” and the Potency [2] is reported as “inactive”.
In the case of COc1ccc(C(=O)c2c(C)n(CCN3CCOCC3)c3cc(I)ccc23)cc1, the Potency [3] is reported as “inactive”.
With O=c1cccc2n1CC1CNC[C@H]2C1 the Potency [3] was “inactive”.
For CC(C)Oc1cccc(NC(=O)c2ccccc2C(F)(F)F)c1, the Potency [3] was “inactive”.
For CC(=CCCC1=CCC(C2=CC(=O)OC2O)OC1O)CCC1=C(C)CCCC1(C)C (centres undefined), the Potency [3] was “inactive”.
With CN[C@@H](C)[C@H](O)c1ccccc1 the Potency [3] was “inactive”.
In the case of CC=C(C)C(=O)N[C@@H](c1ccccc1)[C@@H](O)C(=O)O[C@H]1C[C@@]2(O)[C@@H](OC(=O)c3ccccc3)[C@@H]3[C@]4(OC(C)=O)CO[C@@H]4C[C@H](O)[C@@]3(C)C(=O)[C@H](OC(C)=O)C(=C1C)C2(C)C, the Potency [3] is reported as “inactive”.
For C#CC1(O)CCC2C3CCC4=CC(=O)CCC4(C)C3CCC21C (centres undefined), the Potency [3] was “inactive”.
For C[C@@]12OC(=O)[C@]1([C@@H](O)[C@@H]1C=CCCC1)NC(=O)[C@H]2CCCl, the Potency [3] was “inactive”.
With O=C(O)CCCOc1ccc(Cl)cc1Cl the Potency [3] was “inactive”.
For COc1ccc2c(c1)CN(C)CC2c1ccc(Cl)c(Cl)c1 (centres undefined), the Potency [3] was “inactive”.
With C=CC(=O)NCNC(=O)C=C the Potency [3] was “inactive”.
In the case of c1cc2ccc3cccc4ccc(c1)c2c34, the Potency [3] is reported as 17.3 µM (active).
In the case of CC(=Cc1csc(C)n1)[C@@H]1C[C@H]2O[C@]2(C)CCC[C@H](C)[C@@H](O)[C@@H](C)C(=O)C(C)(C)[C@@H](O)CC(=O)O1, the Potency [3] is reported as “inactive”.
With CC(C)(C)[C@]1(O)C[C@@H]2OC(=O)C[C@@]23C(=O)O[C@@H]2OC(=O)[C@H](O)C213 (some centres undefined) the Potency [3] was “inactive”.
In the case of C[C@]12CC[C@H]3[C@@H](CCC4=CC(=O)CC[C@@]43C)[C@H]1CC[C@H]2O, the Potency [3] is reported as “inactive”.
In the case of CCCCC(CC)COC(=O)c1ccccc1C(=O)OCC(CC)CCCC (centres undefined), the Potency [3] is reported as “inactive”.
For CO[C@H]1CCC(O[C@H]2C[C@H]([C@]3(C)CC[C@]4(C[C@H](O)[C@@H](C)[C@@H]([C@@H](C)C=C(C)C(=O)[C@H](C)C[C@H](C)C(=O)O)O4)O3)O[C@]3(O[C@@H]([C@H]4O[C@@](O)(CO)[C@H](C)C[C@H]4C)C[C@H]3C)[C@H]2C)O[C@H]1C (some centres undefined), the Potency [3] was “inactive”.
In the case of COC(=O)c1cncn1C(C)c1ccccc1 (centres undefined), the Potency [3] is reported as “inactive”.
With COC[C@H]1OC(=O)c2coc3c2[C@@]1(C)C1=C(C3=O)[C@@H]2CC[C@H](O)[C@@]2(C)C[C@@H]1OC(C)=O the Potency [3] was “inactive”.
With O=S(=O)(F)Cc1ccccc1 the Potency [3] was “inactive”.
For COc1cc([C@@H]2c3cc4c(cc3[C@@H](O)C3COC(=O)C32)OCO4)cc(OC)c1O (some centres undefined), the Potency [3] was “inactive”.
For C=C1C[C@H]2[C@H]3CCC(=O)[C@@]3(C)CC[C@@H]2[C@@]2(C)C=CC(=O)C=C12, the Potency [3] was “inactive”.
In the case of O=C1CCC[C@@H]2[C@H]3CCCN4CCC[C@@H](CN12)[C@@H]34, the Potency [3] is reported as “inactive”.
For O=C(O)COc1nc(Cl)c(Cl)cc1Cl, the Potency [3] was “inactive”.
In the case of CCOP(=O)(NC(C)C)Oc1ccc(SC)c(C)c1 (centres undefined), the Potency [3] is reported as “inactive”.
With CCCC[N+]1(C)[C@H]2CC(OC(=O)[C@H](CO)c3ccccc3)C[C@H]1[C@H]1O[C@H]12 (some centres undefined) the Potency [3] was “inactive”.
In the case of CC(C)(O)C=CC(=O)[C@](C)(O)[C@H]1[C@H](O)C[C@]2(C)[C@@H]3CC=C4[C@@H](C=C(O)C(=O)C4(C)C)[C@]3(C)C(=O)C[C@@]12C, the Potency [3] is reported as “inactive”.
For COc1ccc2c(c1)[C@]13CCCCC1C(C2)N(C)CC3 (some centres undefined), the Potency [3] was “inactive”.
With CC(C)NCC(O)c1ccc([N+](=O)[O-])cc1 (centres undefined) the Potency [3] was “inactive”.
In the case of Nc1ccc(Cl)cc1N, the Potency [3] is reported as “inactive”.
In the case of O=[N+]([O-])c1cc([N+](=O)[O-])c2ccccc2c1, the Potency [3] is reported as “inactive”.
In the case of O=[N+]([O-])c1c2ccccc2cc2ccccc12, the Potency [3] is reported as “inactive”.
With CC(=Cc1csc(C)n1)[C@@H]1C[C@H]2O[C@@H]2CCC[C@H](C)[C@@H](O)[C@@H](C)C(=O)C(C)(C)[C@@H](O)CC(=O)O1 the Potency [3] was “inactive”.
With COc1ccc(CC2NCCc3cc(OC)c(OC)cc32)cc1OC (centres undefined) the Potency [3] was “inactive”.
For OCCCBr, the Potency [3] was “inactive”.
In the case of CCNC(=O)C[C@@H]1N=C(c2ccc(Cl)cc2)c2cc(OC)ccc2-n2c(C)nnc21, the Potency [3] is reported as “inactive” and the Potency [4] is reported as “inactive”.
In the case of C[C@]12CC[C@@H]3[C@@H](CCC4=CC(=O)CC[C@@H]43)[C@@H]1CC[C@@H]2OC(=O)CCc1ccccc1, the Potency [3] is reported as “inactive”.
For O=C(N[C@@H](COc1ccc2[nH]c(=O)[nH]c2c1)c1ccccc1)c1cccn(Cc2ccc(F)c(F)c2)c1=O, the Potency [3] was “inactive”, the Potency [4] was “inactive” and the Potency [5] was “inactive”.
For c1cc2c(cc1[C@H]1OC[C@H]3[C@H]1CO[C@H]3c1ccc3c(c1)OCO3)OCO2, the Potency [3] was “inactive”.
For NC1CCc2cc(O)c(O)cc2C1 (centres undefined), the Potency [3] was “inactive”.
For CN[C@@H]1Cc2cccc3[nH]c(=O)n(c23)C1, the Potency [3] was “inactive”.
For O=[N+]([O-])c1c(Cl)c(Cl)cc(Cl)c1Cl, the Potency [3] was “inactive”, the Potency [6] was “inactive” and the Potency [2] was “inactive”.
In the case of Clc1ccccc1C(c1ccccc1)(c1ccccc1)n1cccn1, the Potency [3] is reported as “inactive”.
With Cc1ccccc1-n1c(Cn2cnc3c(N)ncnc32)nc2cccc(C)c2c1=O the Potency [3] was “inactive”, the Potency [4] was “inactive” and the Potency [5] was “inactive”.
With O=C(O)C(Cl)Cl the Potency [3] was “inactive”.
With C[C@H]([C@H](O)CCC(C)(C)O)[C@H]1CC[C@@]2(O)C3=CC(=O)[C@@H]4C[C@@H](O)[C@@H](O)C[C@]4(C)[C@@H]3CC[C@]12C the Potency [3] was “inactive”.
For O=C1C=CC[C@@H]2[C@H]3CCCN4CCC[C@@H](CN12)[C@@H]34, the Potency [3] was “inactive” and the Potency [4] was “inactive”.
For O=C1C(I)=CC(=C(c2cc(I)c(O)c(I)c2)c2ccccc2C(=O)O)C=C1I, the Potency [3] was 12.8 µM (active), the Potency [6] was 2.82 µM (active) and the outcome [7] was “inactive”. The Potency [2] was 2.51 µM (active), the Potency [8] was 50.1 µM (active) and the Potency [9] was 8.91 µM (active).
With O=C(O)c1cc(Oc2ccc(C(F)(F)F)cc2Cl)ccc1[N+](=O)[O-] the Potency [3] was “inactive”, the outcome [7] was “inactive” and the Potency [8] was 562 µM (active). For the same molecule, the Potency [9] was 316 µM (active).
In the case of Nc1ccc(Sc2ccc(N)cc2)cc1, the Potency [3] is reported as “inactive”.
For C[C@](O)(COc1ccc(C#N)cc1)C(=O)Nc1ccc(C#N)c(C(F)(F)F)c1, the Potency [3] was “inactive”.
